# Shown are actives, neighbours in structure and some others; about 2.5% of the full set was active somewhere.
# POLB inh – DNA polymerase beta (human) inhibition | Pol beta primer extension/strand displacement, fluorescence kinetic | 340,000 compounds, 1.3% hits | AID 485314 | P06746 | Potency, µM (doses to about 114 µM), inactives show top-dose activity change, negative = inhibition, hits mostly inhibitors; also: potency is read from the fitted curve at half-maximal effect; % is scaled to controls: 0 for no effect and ±100 for the full control effect
#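 Curves were derived by four-parameter Hill fits of normalized qHTS data. The kinetic fluorescent primer-extension read was taken at 0 and 10 min after 50 nM substrate, following a 15 min room-temperature preincubation of 10 nM enzyme with compounds.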
# APE1 inh-1 – inhibitors of human APE1 endonuclease. P27695. recombinant APE1, TAMRA/BHQ-2 abasic DNA cleavage fluorescence. Potency, µM (top dose mostly 65.8 µM), without a hit: at the highest dose activity change, negative = inhibition, hits mostly inhibitors. 350,000 compounds, 0.35% hits;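 also: potency is read from the fitted curve at half-maximal effect; plate controls were vehicle for no effect and reference inhibitor for full effect; nearly all actives have a fitted effect of over 55% in size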
# Target sequence (P27695 whole entry, looked up): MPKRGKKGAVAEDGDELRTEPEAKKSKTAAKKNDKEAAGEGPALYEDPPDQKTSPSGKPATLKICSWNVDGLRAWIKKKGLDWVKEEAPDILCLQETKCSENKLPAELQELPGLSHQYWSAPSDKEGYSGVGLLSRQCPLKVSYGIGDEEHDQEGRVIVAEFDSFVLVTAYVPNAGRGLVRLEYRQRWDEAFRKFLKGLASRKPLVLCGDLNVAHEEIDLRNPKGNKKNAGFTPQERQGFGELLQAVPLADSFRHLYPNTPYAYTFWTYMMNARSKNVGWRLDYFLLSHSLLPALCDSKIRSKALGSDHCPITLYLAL
#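 Quantitative HTS: incision of a TAMRA/BHQ-2 double-stranded substrate bearing a tetrahydrofuran abasic site by 0.75 nM APE1 raises fluorescence. Substrate 50 nM final, added after 15 min compound preincubation at room temperature; progress as third-minus-first kinetic read difference.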
# POLI inh – inhibitors of human DNA polymerase iota; Q9UNA4; Pol iota fluorescent replication assay, 10 min; Potency, µM (highest dose often 115 µM), inactives show at the top dose activity, negative = inhibition, most hits filed as inhibitors; 390,000 compounds, 1% hits; also: potency is read from the fitted curve at half-maximal effect
#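 Fluorescent replication assay read twice, at 0 min and 10 min after adding 50 nM (final) substrate. Enzyme (10 nM) and compounds were first incubated 15 min at room temperature; enzyme-free buffer wells were negative controls.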
# Pol kappa inh-1 – DNA polymerase kappa (human) inhibition. Q9UBT6. purified Pol kappa, fluorescent DNA synthesis assay, 10 min. Potency, µM (doses to about 107 µM), for inactives: top-dose activity, negative = inhibition, hits mostly inhibitors. 400,000 compounds, 0.53% hits; also: potency is read from the fitted curve at half-maximal effect; % is scaled to controls: 0 for no effect and ±100 for the full control effect
#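 Pol kappa 10 nM + cpd, 15 min RT; start w/ substrate 50 nM final; fluorescence kinetic read, 0 and 10 min. Neg ctrl: buffer, no enzyme.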
# L3MBTL1 inh-1 – blocks human L3MBTL1. Q9Y468. AlphaScreen L3MBTL1–H3K9me1 peptide binding. Potency, µM (series often up to 57.1 µM), for the others: top-dose activity, negative = inhibition, most hits filed as inhibitors. 230,000 compounds, 0.66% hits. AID 485360; also: potency is read from the fitted curve at half-maximal effect; % is scaled to controls: 0 for no effect and ±100 for the full control effect; nearly all actives have a fitted effect of over 60% in size
#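 L3MBTL1 50 nM + b-AHA-H3(1-15)K9me1 75 nM, 30 min RT; compound added, 30 min RT; streptavidin donor/Ni-chelate acceptor beads 10 ug/mL each final, 30 min RT dark; AlphaScreen read.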
# Pol eta inh-1 – inhibitors of human DNA polymerase eta. Potency, µM (top dose mostly 114 µM), inactives show at the top dose activity change, negative = inhibition, most hits filed as inhibitors. recombinant Pol eta, fluorescent DNA replication assay. 390,000 compounds, 1.2% hits. AID 588591; also: potency is read from the fitted curve at half-maximal effect; % is scaled to controls: 0 for no effect and ±100 for the full control effect
#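 Pol eta at 10 nM preincubated with compounds 15 min at room temperature; reaction started with fluorescent substrate (50 nM final) and read kinetically at 0 and 10 min.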
# DNA dye displace – counter-screen for APE1 inhibitors: DNA dye displacement; shares compounds with APE1 inh-1; DNA fluorescent dye displacement counterscreen, fluorescence; Potency, µM (titrated, usually from 28.5 µM), inactives show at the top dose activity change, negative = inhibition, hits mostly inhibitors; 480 compounds, 7% hits;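 also: loss of thiazole orange fluorescence as the dye is displaced from duplex DNA; potency is read from the fitted curve at half-maximal effect; 0% = ThO with dsDNA and no compound and -100% = ThO without dsDNA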
# Endo IV inh – counter-screen for APE1 inhibitors: inhibitors of E. coli endonuclease IV; Potency, µM (titrated, usually from 27.1 µM), for the others: at the highest dose activity change, negative = inhibition, hits mostly inhibitors; shares compounds with APE1 inh-1; 560 compounds, 4% hits; E. coli Endo IV, fluorogenic AP-site DNA cleavage;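 also: potency is read from the fitted curve at half-maximal effect; plate controls were uninhibited enzyme wells for no effect and no enzyme buffer wells for full effect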
# APE1 inh-2 – APE1 (human) endonuclease inhibition, confirmation | 750 compounds, 44% hits | purified APE1, fluorogenic abasic-site DNA cleavage | Potency, µM (top dose mostly 57.1 µM), without a hit: at the top dose activity change, negative = inhibition, hits mostly inhibitors | shares compounds with APE1 inh-1 | AID 2572; also: potency is read from the fitted curve at half-maximal effect; % is scaled to controls: 0 for no effect and ±100 for the full control effect; nearly all actives have a fitted effect of over 30% in size
# APE1 FP – displaces DNA from human APE1 in FP assay; shares compounds with APE1 inh-1; APE1 binding to TAMRA-labelled double-stranded DNA, fluorescence polarization displacement; Potency, µM (doses to about 28.5 µM), without a hit: at the top dose activity, negative = inhibition, most hits filed as inhibitors; 480 compounds, 7% hits; AID 2573; also: potency is read from the fitted curve at half-maximal effect; % is scaled to controls: 0 for no effect and ±100 for the full control effect
# L3MBTL1 inh-2 – blocks human L3MBTL1 methyl-lysine binding; shares compounds with L3MBTL1 inh-1; L3MBTL1 methyl-lysine binding inhibition, biochemical qHTS; Potency, µM, actives largely listed as inhibitors; AID 540279; 500 compounds, 91% hits; also: potency is read from the fitted curve at half-maximal effect; nearly all actives have a fitted effect of over 70% in size
# AlphaScreen ctr2 – counter-screen for L3MBTL1 inhibitors: AlphaScreen signal interference; shares compounds with L3MBTL1 inh-1; AlphaScreen counterscreen, signal inhibition; Potency, µM (highest dose often 57.1 µM), for the others: top-dose activity change, negative = inhibition, usual class: inhibitors; 500 tested, under 10 active; also: potency is read from the fitted curve at half-maximal effect; 0% is about no effect
# BAZ2B inh – inhibits human BAZ2B bromodomain, hit validation. shares compounds with Pol kappa inh-1. AlphaScreen BAZ2B / biotin-H3K14Ac peptide displacement. Potency, µM, most hits filed as inhibitors. 25 compounds, 100% hits; calls by dose curve
# AlphaScreen ctr – interferes with AlphaScreen signal in BAZ2B counterscreen; 25 tested, under 10 active; Potency, µM (titrated, usually from 57.1 µM), for inactives: at the top dose activity change, negative = inhibition, hits mostly inhibitors; shares compounds with Pol kappa inh-1; AlphaScreen biotin-His6 peptide bead counterscreen, signal decrease;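 active = clear concentration-dependent signal drop in the bead assay lacking the target, so a primary-screen artifact; inconclusive = weak, partial or single-dose response; inactive = no response, so a real primary hit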
# PGK validate – blocks T. brucei phosphoglycerate kinase; shares compounds with Pol kappa inh-1; TbPGK coupled GAPDH assay, Kinase-Glo luminescence; Potency, µM (highest dose often 57.5 µM), for inactives: at the top dose activity change, negative = inhibition, hits mostly inhibitors; 500 compounds, 79% hits; also: potency is read from the fitted curve at half-maximal effect; % is scaled to controls: 0 for no effect and ±100 for the full control effect; nearly all actives have a fitted effect of over 65% in size
# Target sequence (P07378 whole entry, looked up): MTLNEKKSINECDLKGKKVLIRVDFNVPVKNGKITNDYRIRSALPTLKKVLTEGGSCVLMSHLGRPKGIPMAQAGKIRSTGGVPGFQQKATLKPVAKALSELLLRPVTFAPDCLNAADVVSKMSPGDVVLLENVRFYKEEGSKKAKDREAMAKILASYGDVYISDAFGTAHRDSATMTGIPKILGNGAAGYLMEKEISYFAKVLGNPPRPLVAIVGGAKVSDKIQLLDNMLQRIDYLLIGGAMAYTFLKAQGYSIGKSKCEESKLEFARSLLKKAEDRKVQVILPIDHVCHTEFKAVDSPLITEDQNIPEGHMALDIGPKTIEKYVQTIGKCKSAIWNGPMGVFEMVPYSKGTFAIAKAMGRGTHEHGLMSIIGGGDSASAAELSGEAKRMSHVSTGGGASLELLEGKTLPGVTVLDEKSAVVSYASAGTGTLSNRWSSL
# POLI cherry-pick – Human Pol iota inhibitor confirmatory assay | shares compounds with Pol kappa inh-1 | Pol iota primer extension, TAMRA/BHQ fluorescence | Potency, µM, usual class: inhibitors | 1,500 compounds, 77% hits; also: potency is read from the fitted curve at half-maximal effect
# Pol kappa inh-2 – confirmation of human DNA polymerase kappa inhibitors; shares compounds with Pol eta inh-1; purified Pol-kappa, fluorescent strand-displacement substrate; Potency, µM, most hits filed as inhibitors; 920 compounds, 76% hits; also: potency is read from the fitted curve at half-maximal effect
# Pol eta inh-2 – Pol eta (human) inhibition, cherry-pick confirmation; shares compounds with Pol eta inh-1; Pol eta primer extension, TAMRA/BHQ fluorescence, 10 min; Potency, µM, hits mostly inhibitors; 2,600 compounds, 64% hits; AID 720502; also: potency is read from the fitted curve at half-maximal effect
# * marks the source's active call; other numbers are inactive results; ? = inconclusive; · = not tested or not shown; [ ] = another dose, or the depositor's remark. Unless noted, calls follow the shape of the dose curve; as a rule, active = well fitted curve in the direction sought with a large enough effect; inconclusive = small, poorly fitted or top-dose-only effect, or another doubt; inactive = no such curve, though single readings can be large; an effect the other way counts as inactive or inconclusive.
SMILES,POLB inh,APE1 inh-1,POLI inh,Pol kappa inh-1,L3MBTL1 inh-1,Pol eta inh-1,DNA dye displace,Endo IV inh,APE1 inh-2,APE1 FP,others
CCOC(=O)C1CCN(/C=C2/C(=O)NC(=O)N(Cc3ccco3)C2=O)CC1,22.4µM*,14.1µM*,17.8µM*,35.5µM*,14.1µM*,7.08µM*,4.5%,20.5%,3.16µM*,?,
Cn1c(=O)oc2cc(S(=O)(=O)Nc3cccc([N+](=O)[O-])c3)ccc21,-26.5%,24.8%,99.9%,-11.1%,·,10.4%,·,·,·,·,
O=c1[nH]c(=O)n(Cc2ccco2)c(O)c1/C=N/N1CCCCCC1,3.5%,0.5%,141.6%,-17.2%,-11.6%,-3.2%,·,·,·,·,
CC(c1ccccc1)n1cncc1C(=O)O (configuration not stated),5.4%,?,16.1%,3.0%,23.4%[11.4 µM],8.8%,·,·,-37.6%,·,
CCCN1CCCC2Cc3[nH]ncc3CC21 (configuration not stated),11.5%[57.1 µM],-3.2%,3.2%[58.9 µM],·,·,-3.1%[57.1 µM],·,·,·,·,
COc1ccc(CCNc2nc3c(c(=O)n(C)c(=O)n3C)n2Cc2ccc(F)cc2)cc1OC,3.4%,·,31.3%,-6.1%,·,-20.7%,·,·,·,·,
Cc1cc(/C=C2\C(=O)NC(=O)N(Cc3ccccc3Cl)C2=O)c(C)n1-c1ccc(C(=O)O)cc1,15.8µM*,11.2µM*,8.91µM*,50.1µM*,28.2µM*,10µM*,-12.0%,-3.0%,12.6µM*,?,L3MBTL1 inh-2=5.32*;AlphaScreen ctr2=7.9%;POLI cherry-pick=21.2*;Pol eta inh-2=23.9*
O=C(O)c1ccc2[nH]cc(CCCCN3CC=C(c4ccccc4)CC3)c2c1,·,?,·,?,·,·,-0.7%[57.1 µM],19.0%[57.1 µM],?,15.4%[57.1 µM],
O=C1NC(=O)N(Cc2ccco2)C(=O)/C1=C/C=C/c1ccco1,?,2.82µM*,?,14.1µM*,·,3.98µM*,9.9%,-5.9%,5.01µM*,?,POLI cherry-pick=6.7*;Pol eta inh-2=4.78*
Cc1cc(/C=C2\C(=O)NC(=O)N(Cc3ccco3)C2=O)c(C)n1-c1ccc(C(=O)O)cc1,?,14.1µM*,17.8µM*,?,28.2µM*,17.8µM*,-11.2%,7.7%,?,5.3%,L3MBTL1 inh-2=13.4*;AlphaScreen ctr2=0.7%;POLI cherry-pick=18.9*;Pol eta inh-2=26.9*
COC(=O)C1=C(C)N(Cc2ccco2)C(=O)/C1=C\c1ccc(N(C)C)cc1,29.8%,7.2%,14.6%,?,-24.0%,-15.4%,·,·,·,·,
CN1C(=O)/C(=C/C=C/c2ccco2)C(=O)NC1=S,?,25.1µM*,10µM*,25.1µM*,·,5.62µM*,-1.8%,33.6%,14.1µM*,17.3%,PGK validate=5.17µM*
Cc1ccc(/C=C2\C(=O)NC(=O)N(CCc3ccc(F)cc3)C2=O)o1,-11.4%,3.2%,?,-30.7%,?,-13.9%,·,·,·,·,
Nc1nc(/C(=C/CC(=O)O)C(=O)NC2C(=O)N3C(C(=O)O)=CCSC23)cs1 (configuration not stated),·,·,·,?,·,·,1.6%[57.1 µM],65.0%[57.1 µM],?,-0.6%[57.1 µM],
O=c1cc(-c2ccc(O)c(O)c2)oc2c(C3O[C@H](CO)[C@@H](O)[C@H](O)[C@H]3O)c(O)cc(O)c12 (some centres not stated),20µM*,0.891µM*,28.2µM*,20µM*,10µM*,?,?,73.5%,?,-3.9%,Pol kappa inh-2=18.9*;Pol eta inh-2=?
Clc1ccc(COC(Cn2ccnc2)c2ccc(Cl)cc2Cl)cc1 (configuration not stated),14.7%,?,8.8%,?,-11.7%,-26.9%,·,·,·,·,
COCCNC(=O)c1c(NC(=O)c2ccc(Br)o2)n(Cc2ccccc2)c2nc3ccccc3nc12,-2.4%,1.6%,?,-9.8%,-25.9%,-18.9%,·,·,·,·,
CN(C)S(=O)(=O)c1ccc(Cl)c(NC(=O)COC(=O)CN2C(=O)C3CCCCC3C2=O)c1 (configuration not stated),25.8%,4.3%,153.7%,2.2%,11.7%,-4.1%,·,·,·,·,
C=C(C)C(=O)Nc1cccc(C2=NOC3(C2)C[C@H](C(N)=O)N(C(=O)COc2ccc(Cl)cc2)C3)c1 (some centres not stated),4.47µM*,?,44.7µM*,17.8µM*,·,7.94µM*,·,·,?,·,BAZ2B inh=5.62*;AlphaScreen ctr=-18.0%;POLI cherry-pick=16.8*;Pol eta inh-2=8.49*
O=C(Cn1cnc2ccccc2c1=O)NCc1cccs1,-0.3%,0.1%,78.5%,-14.3%,8.5%,-13.4%,·,·,·,·,
O=C(NC1CC1)c1cc(-c2ccco2)nc2ccccc12,?,11.2µM*,?,20µM*,·,3.55µM*,?,?,25.1µM*,223.8%,BAZ2B inh=10*;AlphaScreen ctr=?
